Most compounds without a hit are left out; they make up all but 1.2% or so of the library.
PrP UTR inh – suppresses PrP 5' UTR mRNA reporter expression. 0.35% of 340,000 active. inhibition, % (test concentration not listed). cell-based PrP 5' UTR mRNA reporter, plate reader; in the data active = inhibition above about 52%; also: 0 = median of the neutral control wells
PfHsp40 rescue – restores yeast growth despite PfHsp40 toxicity; S. cerevisiae expressing PfHsp40, growth rescue, ATP luminescence; 0.68% of 340,000 active; growth rescue, % at 12.5 µM; AID 504582; in the data active = growth rescue above about 28%, passing the limit was not always enough; inconclusive = no clear call, values can overlap the other calls;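 also: yeast W303a lacking pdr1 and pdr3 grown in galactose medium; growth measured after three days at 30 °C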
Yp Topo-I inh – blocks Yersinia pestis topoisomerase I activity. 0.064% of 360,000 active. activity, % at 10 µM. Y. pestis Topo-I cleavage product accumulation, plate reader. AID 504884; in the data active = activity above about 50%, passing the limit was not always enough; inconclusive = no clear call, values can overlap the other calls
TcdB GH inh – TcdB glycohydrolase inhibition; TcdB glycohydrolase enzymatic assay, plate reader; 0.24% of 350,000 active; P18177; inhibition, % at 9.99 µM; in the data active = inhibition above about 10%
FadD28 binding – M. tuberculosis FadD28 bisubstrate binding inhibition. FadD28 bisubstrate probe binding, fluorescence polarization. inhibition, % at 12.5 µM. 0.22% of 360,000 active; in the data active = inhibition above about 8.5%, passing the limit was not always enough; inconclusive = no clear call, values can overlap the other calls
Mtb BioA inh – inhibitors of Mycobacterium tuberculosis BioA enzyme; purified M. tuberculosis BioA enzyme, plate reader; inhibition, % at 9.99 µM; 0.096% of 360,000 active; AID 602481; in the data active = inhibition above about 40%; inconclusive = no clear call, values can overlap the other calls
Active calls of the source: *; ? = inconclusive; · = no result shown.

SMILES | PrP UTR inh | PfHsp40 rescue | Yp Topo-I inh | TcdB GH inh | FadD28 binding | Mtb BioA inh
CCn1c(=O)n(C)c2c(=O)n(C)c(=O)n(C)c21 | 7.6 | 2.7 | -3.2 | 0.4 | -1.8 | -1.1
COc1ccc(C(=O)NCC2(c3ccc(OC)c(OC)c3)CCCC2)cc1OC | · | · | 16.6 | 1.2 | -3.1 | 10.7
CN(C)c1ccc(/C=C/[N+](=O)[O-])cc1 | -13.1 | 4.3 | 2.7 | 0.3 | -0.1 | ·
C[C@H]1CN([C@@H](C)CO)C(=O)Cc2cc(NC(=O)Cc3ccccc3)ccc2O[C@H]1CN(C)C(=O)Nc1ccc(F)cc1 | · | · | · | 1.3 | · | -4.1
CO[C@H]1CN(C)C(=O)c2ccc(NC(=O)c3ccccc3F)cc2OC[C@@H](C)NC[C@@H]1C | · | · | · | -1.5 | · | -1.8
Cc1ccc(S(=O)(=O)Nc2cccnc2Oc2ccc(Cl)cc2)cc1 | -6.6 | 17.8 | -4.6 | 13.7* | -1.9 | ·
F[B-](F)(F)c1cc2cc(Br)ccc2s1 | 6.5 | 186.2* | 2.9 | · | 2.0 | 0.0
O=C(C[C@H]1CC[C@@H]2NC[C@H](O)COC[C@H]2O1)NCCc1ccccc1 | · | · | · | 0.9 | · | -1.9
Cc1cc(Nc2ccccc2)nn1C(=O)c1ccccc1 | -19.4 | 238.5* | -4.2 | · | -4.9 | 4.0
C[C@H]1CCCCO[C@H](CN(C)C(=O)c2ccccc2)[C@@H](C)CN([C@@H](C)CO)C(=O)c2cc(NC(=O)Cc3ccccc3)ccc2O1 | · | · | · | -0.1 | · | 29.1
CS(=O)(=O)Nc1ccc2c(c1)[C@H]1C[C@H](CC(=O)NCc3ccccn3)O[C@H](CO)[C@H]1O2 | · | · | · | 0.2 | · | 0.2
C[C@@H](NC(=O)C[C@@H]1C[C@@H]2c3cc(NC(=O)CC4CC4)ccc3O[C@@H]2[C@H](CO)O1)c1ccccc1 | · | · | · | 0.5 | · | -1.0
C[C@@H]1CN([C@@H](C)CO)C(=O)c2cc(NC(=O)NC3CCCCC3)ccc2O[C@H]1CN(C)C(=O)Nc1cccc2ccccc12 | · | · | · | 0.2 | · | -1.0
Cc1ccc(CNC(=O)c2ccc(Cn3nc(C)c(Cl)c3C)o2)cc1 | -16.2 | 153.5* | 32.2 | · | -4.8 | 0.0
COc1ccccc1-c1cn(CC[C@@H]2CC[C@@H](NC(=O)NC(C)C)[C@H](CO)O2)nn1 | · | · | · | 0.0 | · | -0.2
C[C@H]1CN([C@@H](C)CO)S(=O)(=O)c2ccc(-c3cccc(F)c3)cc2O[C@H]1CN(C)C | · | · | · | 1.0 | · | 1.5
O=C(Nc1ccn(CCCN(CCCn2ccc(NC(=O)OCc3ccccc3)nc2=O)CCc2cc3ccccc3[nH]2)c(=O)n1)OCc1ccccc1 | -19.8 | -1.0 | 77.0* | 1.2 | -5.1 | -1.3
NC(=S)NN=Cc1nccc2c(N)cccc12 | · | · | -6.4 | -0.3 | -3.4 | 1.4
O=C(O)/C(=C\c1ccc(F)cc1)c1ccc(-c2ccccc2)cc1 | -15.4 | 512.0* | -7.0 | -1.5 | -0.8 | ·
O=C1CC(N2CCN(c3ccc(O)cc3)CC2)C(=O)N1c1ccc2c(c1)OCO2 (stereo not given) | -19.5 | -0.1 | -8.9 | -4.2 | -2.7 | ·
CCOc1ccc(S(=O)(=O)NCCC(=O)NCc2ccccn2)cc1 | -110.7 | -1.1 | 10.0 | 11.2* | -1.1 | ·
CC(C)C#Cc1ccc([C@@H]2[C@@H](CO)N3C(=O)CN(S(=O)(=O)c4ccccc4)C[C@@H]23)cc1 | · | · | · | 4.1 | · | ·
CCc1ccc2oc(-c3cc(N)ccc3Cl)nc2c1 | -17.9 | 0.0 | 1.8 | 14.3* | -3.5 | 1.4
O=C(Nc1ncc([N+](=O)[O-])s1)c1ccc2c(c1)OCO2 | 68.9* | -3.7 | -2.2 | 1.9 | -1.2 | 2.4
O=C(COc1cccc(C(F)(F)F)c1)N1CCN(c2ccc(O)cc2)CC1 | -4.8 | 0.7 | -4.3 | 15.8* | -0.7 | 0.1
SMILES | PrP UTR inh | PfHsp40 rescue | Yp Topo-I inh | TcdB GH inh | FadD28 binding | Mtb BioA inh
COc1ccc(S(=O)(=O)N[C@@H]2CC[C@H](CC(=O)N3CCC(Cc4ccccc4)CC3)O[C@H]2CO)cc1 | · | · | · | -1.8 | · | 1.6
O=C(Nc1ccc(Cl)cc1)N[C@@H]1CC[C@@H](CCn2cc(-c3ccccc3F)nn2)O[C@H]1CO | · | · | · | 0.0 | · | -2.8
Cc1ccccc1OCc1nc2ccccc2c(=O)n1/N=C/c1c[nH]c2ccccc12 | -71.0 | 0.1 | -13.8 | 1.0 | 1.5 | -0.9
Cc1ccc(S(=O)(=O)Nc2ccc3cc([N+](=O)[O-])ccc3c2[N+](=O)[O-])cc1 | -17.3 | 352.2* | -8.1 | -0.4 | 4.8 | 3.7
C[C@@H]1CN([C@H](C)CO)C(=O)c2cccc(NC(=O)C3CC3)c2O[C@@H]1CN(C)S(=O)(=O)c1ccc(F)cc1 | · | · | · | -0.5 | · | -0.6
Cc1cc(/C=N/n2c(COc3ccccc3C)nc3ccccc3c2=O)c(O)c([N+](=O)[O-])c1 | -19.0 | 56.8* | -4.6 | 0.8 | -3.6 | ·
COc1ccc(S(=O)(=O)N(C)C[C@@H]2OCCCC[C@@H](C)Oc3ccc(NC(=O)Nc4ccc(C(F)(F)F)cc4)cc3C(=O)N([C@@H](C)CO)C[C@@H]2C)cc1 | · | · | · | -0.2 | · | -1.4
COc1ccc(/C(O)=C2/C(=O)C(=O)N(CCN3CCOCC3)C2c2ccccn2)cc1 (stereo not given) | -3.9 | -1.1 | -5.9 | · | -1.3 | -2.6
Cc1ccc(S(=O)(=O)Nc2ccc3ccccc3c2[N+](=O)[O-])cc1 | -21.9 | 408.5* | -0.2 | -5.5 | 2.0 | 3.8
O=C(Nc1nncs1)c1ccc(S(=O)(=O)c2ccccc2)cc1 | 5.1 | 173.1* | 2.0 | · | -1.2 | -2.2
CCOC(=O)c1sc(NC(=O)c2ccc(Cl)s2)cc1C | -84.3 | -0.4 | 3.2 | 0.5 | -2.6 | -0.6
FC(F)(F)c1cccc(N2CCc3cn[nH]c32)c1 | -45.1 | 292.5* | -2.4 | · | -0.3 | -0.6
C=CC(=O)Nc1cccc(Nc2nc(N[C@H]3CC[C@H](N(C)C)CC3)nc3c2ncn3C(C)C)c1 | 71.2* | -1.4 | -15.3 | · | 3.3 | 4.2
O=C1CC(N2CCCCCC2)C(=O)N1c1ccc2c(c1)OCO2 (stereo not given) | -38.1 | 78.0* | 6.1 | 0.5 | -0.5 | 0.2
Cc1cccc(C)c1N=Nc1c(C)cc(O)cc1C | -8.3 | 781.5* | -9.1 | 2.8 | -1.3 | -1.5
O=[N+]([O-])c1cc(CN2CCN(c3cccc(C(F)(F)F)c3)CC2)c2cccnc2c1O | 7.8 | 48.1* | · | 1.6 | · | ·
CO[C@@H]1CN(C)C(=O)c2ccc(NC(=O)C3CC3)cc2OC[C@H](C)N(C)C[C@H]1C | · | · | · | -0.5 | · | -1.2
CCCc1nnc2n1N=C(c1ccc(OC)c(OC)c1)CS2 | 1.9 | -1.2 | 8.8 | 1.4 | -0.8 | ·
c1ccc(-c2nnc(-c3ccccn3)c(-c3ccccn3)n2)nc1 | · | · | -5.7 | 1.9 | -0.1 | 0.8
CNC(=O)C1Cc2c(-c3ccccc3Oc3ccccc3)ccnc2O1 (stereo not given) | · | · | 12.9 | 13.1* | -2.1 | 0.6
COc1ccc(-c2cn(CC[C@@H]3CC[C@H](NS(=O)(=O)c4ccccc4C)[C@H](CO)O3)nn2)cc1 | · | · | · | 0.6 | · | -1.5
NC(=S)N=Nc1c(O)cc(O)c2[nH]c(=O)ccc12 | -27.8 | 0.4 | -17.4 | 0.4 | 29.7* | ·
O=C(Nc1cc(S(=O)(=O)N2CCOCC2)ccc1Cl)C(=O)c1c(-c2ccccc2)cc2ccccn12 | -16.1 | 66.4* | 22.3 | · | -4.1 | -2.1
